Results: PMC7862700, “An all-to-all approach to the identification of sequence-specific readers for epigenetic DNA modifications on cytosine”

Tests used:
Assay in all cases: DAPPL (digital affinity profiling via proximity ligation, sequencing); 10 mM Tris-HCl pH 7.5, 50 mM NaCl, 1 mM DTT, 4% glycerol, room temperature, 30 min; GST-TFs on glutathione beads, 16-mer random dsDNA library, 0.1% formaldehyde crosslink after washing; high values mean tight binding
FLI1 = target: T1, FLI1 (Homo sapiens, UniProt Q01543 1-452); details: protein: recombinant; tags: N-terminal GST; dsDNA, one strand shown
T1 sequence: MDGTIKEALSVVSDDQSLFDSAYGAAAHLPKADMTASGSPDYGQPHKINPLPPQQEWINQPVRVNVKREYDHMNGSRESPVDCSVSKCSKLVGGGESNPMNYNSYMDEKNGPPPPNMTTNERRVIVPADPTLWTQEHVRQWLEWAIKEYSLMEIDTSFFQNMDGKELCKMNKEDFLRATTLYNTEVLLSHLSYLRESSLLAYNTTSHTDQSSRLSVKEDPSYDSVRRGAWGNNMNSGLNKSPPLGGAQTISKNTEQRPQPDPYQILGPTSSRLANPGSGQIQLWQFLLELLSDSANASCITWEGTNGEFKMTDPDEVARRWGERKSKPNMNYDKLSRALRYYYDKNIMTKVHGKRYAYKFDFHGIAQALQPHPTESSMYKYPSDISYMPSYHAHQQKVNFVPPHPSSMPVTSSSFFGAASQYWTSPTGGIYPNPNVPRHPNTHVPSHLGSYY
Method in brief: (§1)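 Beads coated with glutathione captured GST-fused human transcription factors that had been expressed in yeast, and the factors were then given DNA barcodes and pooled with a tag-only sample. The pools were incubated with 200 nmole of a random double-stranded 16-mer DNA library in Tris/NaCl/DTT/glycerol buffer for 30 min at room temperature, washed, crosslinked with 0.1% formaldehyde and proximity-ligated with BsaI/T4 ligase at 37 °C for 1 h. PCR amplification and Illumina NextSeq500 sequencing came last. Binding signal is each hexamer's read frequency for a factor divided by its frequency for the tag-only sample.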

ELK1 = target: T2, ELK1 (Homo sapiens, UniProt P19419 1-428); details: protein: recombinant; tags: N-terminal GST; dsDNA, one strand shown
T2 sequence: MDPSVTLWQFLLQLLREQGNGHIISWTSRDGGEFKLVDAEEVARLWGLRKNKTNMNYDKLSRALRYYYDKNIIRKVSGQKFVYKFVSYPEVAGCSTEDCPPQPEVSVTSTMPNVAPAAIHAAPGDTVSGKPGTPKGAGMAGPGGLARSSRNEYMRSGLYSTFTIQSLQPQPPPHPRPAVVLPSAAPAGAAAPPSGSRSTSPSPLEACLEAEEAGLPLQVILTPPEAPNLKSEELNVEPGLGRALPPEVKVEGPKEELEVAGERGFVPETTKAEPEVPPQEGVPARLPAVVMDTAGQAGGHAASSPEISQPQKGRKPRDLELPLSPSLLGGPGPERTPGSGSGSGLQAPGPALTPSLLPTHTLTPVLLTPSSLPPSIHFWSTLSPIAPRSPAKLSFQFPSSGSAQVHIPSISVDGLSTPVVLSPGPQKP
Method in brief: as §1

GABPA = target: T3, GABPA (Homo sapiens, UniProt Q06546 1-454); details: protein: recombinant; tags: N-terminal GST; dsDNA, one strand shown
T3 sequence: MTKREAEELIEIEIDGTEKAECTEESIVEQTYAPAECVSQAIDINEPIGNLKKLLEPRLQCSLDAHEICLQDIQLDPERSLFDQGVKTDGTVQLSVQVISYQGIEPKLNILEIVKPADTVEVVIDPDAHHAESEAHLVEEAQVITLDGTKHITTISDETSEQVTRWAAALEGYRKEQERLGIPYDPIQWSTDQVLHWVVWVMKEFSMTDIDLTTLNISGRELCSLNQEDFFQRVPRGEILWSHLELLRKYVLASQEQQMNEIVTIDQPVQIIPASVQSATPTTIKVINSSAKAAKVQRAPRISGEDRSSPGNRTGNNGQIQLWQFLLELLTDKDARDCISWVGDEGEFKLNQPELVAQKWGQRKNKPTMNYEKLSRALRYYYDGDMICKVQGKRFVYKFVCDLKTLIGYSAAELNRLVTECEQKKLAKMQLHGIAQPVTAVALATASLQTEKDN
Method in brief: as §1

ERG = target: T4, ERG (Homo sapiens, UniProt P11308 1-479); details: protein: recombinant; tags: N-terminal GST; dsDNA, one strand shown
T4 sequence: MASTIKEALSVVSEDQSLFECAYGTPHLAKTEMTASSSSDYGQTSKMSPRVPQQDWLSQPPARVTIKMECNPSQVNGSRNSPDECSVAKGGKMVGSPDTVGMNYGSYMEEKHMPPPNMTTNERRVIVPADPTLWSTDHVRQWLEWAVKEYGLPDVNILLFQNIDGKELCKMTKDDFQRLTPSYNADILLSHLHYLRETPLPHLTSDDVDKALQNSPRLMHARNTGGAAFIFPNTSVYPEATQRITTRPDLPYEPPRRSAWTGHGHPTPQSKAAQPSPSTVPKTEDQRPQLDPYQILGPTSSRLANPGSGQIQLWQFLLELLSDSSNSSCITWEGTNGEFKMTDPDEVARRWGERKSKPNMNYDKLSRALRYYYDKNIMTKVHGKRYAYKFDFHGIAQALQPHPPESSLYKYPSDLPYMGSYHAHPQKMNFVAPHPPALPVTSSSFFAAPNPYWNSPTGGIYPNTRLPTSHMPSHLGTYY
Method in brief: as §1

ELF1 = ELF1 (Homo sapiens, UniProt P32519 1-619); details: protein: recombinant; tags: N-terminal GST; dsDNA, one strand shown
ELF1, sequence (P32519 whole entry): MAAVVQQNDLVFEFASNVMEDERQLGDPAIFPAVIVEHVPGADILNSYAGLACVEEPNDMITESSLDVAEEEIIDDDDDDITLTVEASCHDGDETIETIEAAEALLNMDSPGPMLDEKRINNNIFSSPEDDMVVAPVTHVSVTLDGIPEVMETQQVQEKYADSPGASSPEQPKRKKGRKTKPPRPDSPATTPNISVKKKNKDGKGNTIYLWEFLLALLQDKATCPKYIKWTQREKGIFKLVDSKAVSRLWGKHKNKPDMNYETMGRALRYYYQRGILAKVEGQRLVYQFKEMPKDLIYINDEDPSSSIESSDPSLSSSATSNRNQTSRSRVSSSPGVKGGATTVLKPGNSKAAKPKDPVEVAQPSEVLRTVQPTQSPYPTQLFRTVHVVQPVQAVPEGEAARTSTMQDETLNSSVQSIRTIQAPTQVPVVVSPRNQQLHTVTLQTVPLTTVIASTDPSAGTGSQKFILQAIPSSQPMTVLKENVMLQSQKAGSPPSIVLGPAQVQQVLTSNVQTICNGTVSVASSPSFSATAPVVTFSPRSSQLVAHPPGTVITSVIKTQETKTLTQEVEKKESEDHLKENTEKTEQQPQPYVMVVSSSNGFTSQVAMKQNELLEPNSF
Method in brief: as §1

EHF = target: T5, EHF (Homo sapiens, UniProt Q9NZC4 1-300); details: protein: recombinant; tags: N-terminal GST; dsDNA, one strand shown
T5 sequence: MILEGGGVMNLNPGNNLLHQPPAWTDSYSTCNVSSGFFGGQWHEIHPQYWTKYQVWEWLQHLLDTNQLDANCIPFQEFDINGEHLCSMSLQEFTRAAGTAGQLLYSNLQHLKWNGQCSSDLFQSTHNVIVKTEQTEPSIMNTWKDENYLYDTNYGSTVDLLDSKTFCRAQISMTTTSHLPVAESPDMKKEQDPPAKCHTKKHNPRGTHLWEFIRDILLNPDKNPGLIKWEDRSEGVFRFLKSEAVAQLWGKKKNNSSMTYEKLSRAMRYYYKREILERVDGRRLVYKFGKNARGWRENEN
Method in brief: as §1

SPI1 = SPI1 (Homo sapiens, UniProt P17947 1-270); details: protein: recombinant; tags: N-terminal GST; dsDNA, one strand shown
Method in brief: as §1

SPIB = SPIB (Homo sapiens, UniProt Q01892 1-262); details: protein: recombinant; tags: N-terminal GST; dsDNA, one strand shown
SPIB, sequence (Q01892 whole entry): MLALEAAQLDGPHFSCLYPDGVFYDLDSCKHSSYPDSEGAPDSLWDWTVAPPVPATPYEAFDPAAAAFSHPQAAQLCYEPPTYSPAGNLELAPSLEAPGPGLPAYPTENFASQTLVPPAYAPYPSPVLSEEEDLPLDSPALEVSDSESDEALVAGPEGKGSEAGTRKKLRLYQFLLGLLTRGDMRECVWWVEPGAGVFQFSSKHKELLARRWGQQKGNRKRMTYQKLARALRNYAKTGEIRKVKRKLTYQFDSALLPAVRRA
Method in brief: as §1

ELK3 = target: T6, ELK3 (Homo sapiens, UniProt P41970 1-407); details: protein: recombinant; tags: N-terminal GST; dsDNA, one strand shown
T6 sequence: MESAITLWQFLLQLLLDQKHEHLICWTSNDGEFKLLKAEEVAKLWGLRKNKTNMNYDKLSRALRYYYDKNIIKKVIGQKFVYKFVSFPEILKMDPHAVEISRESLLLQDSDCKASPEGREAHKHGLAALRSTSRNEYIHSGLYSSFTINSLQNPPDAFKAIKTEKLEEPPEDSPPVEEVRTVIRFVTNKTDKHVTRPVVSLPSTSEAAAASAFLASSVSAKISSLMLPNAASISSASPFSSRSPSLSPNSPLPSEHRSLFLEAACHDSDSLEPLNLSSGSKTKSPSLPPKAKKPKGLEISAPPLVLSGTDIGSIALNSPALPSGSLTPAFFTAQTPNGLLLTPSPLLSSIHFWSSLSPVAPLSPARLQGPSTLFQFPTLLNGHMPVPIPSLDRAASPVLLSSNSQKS
Method in brief: as §1

FEV = target: T7, FEV (Homo sapiens, UniProt Q99581 1-238); details: protein: recombinant; tags: N-terminal GST; dsDNA, one strand shown
T7 sequence: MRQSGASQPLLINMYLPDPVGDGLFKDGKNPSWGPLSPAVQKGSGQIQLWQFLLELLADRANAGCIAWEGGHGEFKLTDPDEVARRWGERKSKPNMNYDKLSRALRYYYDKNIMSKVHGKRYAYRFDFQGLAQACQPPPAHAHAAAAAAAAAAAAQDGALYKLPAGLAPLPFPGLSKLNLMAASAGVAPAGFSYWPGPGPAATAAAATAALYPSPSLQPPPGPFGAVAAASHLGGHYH
Method in brief: as §1

ETV5 = ETV5 (Homo sapiens, UniProt P41161 1-510); details: protein: recombinant; tags: N-terminal GST; dsDNA, one strand shown
ETV5, sequence (P41161 whole entry): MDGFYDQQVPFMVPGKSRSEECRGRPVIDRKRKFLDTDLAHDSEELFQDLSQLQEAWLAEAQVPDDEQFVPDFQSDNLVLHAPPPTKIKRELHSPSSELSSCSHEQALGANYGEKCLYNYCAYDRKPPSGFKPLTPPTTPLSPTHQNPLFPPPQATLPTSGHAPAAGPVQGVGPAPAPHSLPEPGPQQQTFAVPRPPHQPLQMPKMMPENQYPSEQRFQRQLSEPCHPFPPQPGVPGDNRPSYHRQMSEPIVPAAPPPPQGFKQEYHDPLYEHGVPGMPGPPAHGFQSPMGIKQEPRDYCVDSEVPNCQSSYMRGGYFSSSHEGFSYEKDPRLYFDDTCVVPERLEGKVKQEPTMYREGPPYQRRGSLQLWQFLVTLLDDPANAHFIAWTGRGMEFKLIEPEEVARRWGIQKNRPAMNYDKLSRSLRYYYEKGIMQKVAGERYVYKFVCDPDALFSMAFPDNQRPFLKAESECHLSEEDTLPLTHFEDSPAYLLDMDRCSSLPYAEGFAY
Method in brief: as §1

HSF1 = HSF1 (Homo sapiens, UniProt Q00613 1-529); details: protein: recombinant; tags: N-terminal GST; chain copies: 3; dsDNA, one strand shown
HSF1, sequence (Q00613 whole entry): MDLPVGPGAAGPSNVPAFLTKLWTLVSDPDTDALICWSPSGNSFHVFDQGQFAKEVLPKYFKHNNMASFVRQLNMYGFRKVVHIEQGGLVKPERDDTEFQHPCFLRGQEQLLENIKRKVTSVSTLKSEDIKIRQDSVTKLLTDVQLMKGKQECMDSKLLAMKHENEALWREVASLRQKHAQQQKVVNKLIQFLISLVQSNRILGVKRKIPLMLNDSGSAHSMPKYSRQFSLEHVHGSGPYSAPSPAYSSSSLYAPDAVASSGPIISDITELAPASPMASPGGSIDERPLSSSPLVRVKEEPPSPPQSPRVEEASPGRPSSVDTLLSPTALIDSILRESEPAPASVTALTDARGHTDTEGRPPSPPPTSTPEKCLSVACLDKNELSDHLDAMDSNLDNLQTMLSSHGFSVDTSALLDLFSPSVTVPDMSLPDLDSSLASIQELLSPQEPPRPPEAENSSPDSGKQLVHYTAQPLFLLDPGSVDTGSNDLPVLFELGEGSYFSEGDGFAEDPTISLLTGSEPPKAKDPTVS
Method in brief: as §1

SPIC = target: T8, SPIC (Homo sapiens, UniProt Q8N5J4 1-248); details: protein: recombinant; tags: N-terminal GST; dsDNA, one strand shown
T8 sequence: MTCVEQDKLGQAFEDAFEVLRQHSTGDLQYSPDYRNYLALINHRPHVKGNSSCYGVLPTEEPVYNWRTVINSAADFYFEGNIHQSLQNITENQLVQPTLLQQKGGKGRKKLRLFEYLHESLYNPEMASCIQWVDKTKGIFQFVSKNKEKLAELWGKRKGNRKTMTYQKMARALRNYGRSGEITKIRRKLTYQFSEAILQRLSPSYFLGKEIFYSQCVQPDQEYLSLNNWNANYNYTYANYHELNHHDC
Method in brief: as §1

ELF4 = ELF4 (Homo sapiens, UniProt Q99607 1-663); details: protein: recombinant; tags: N-terminal GST; dsDNA, one strand shown
ELF4, sequence (Q99607 whole entry): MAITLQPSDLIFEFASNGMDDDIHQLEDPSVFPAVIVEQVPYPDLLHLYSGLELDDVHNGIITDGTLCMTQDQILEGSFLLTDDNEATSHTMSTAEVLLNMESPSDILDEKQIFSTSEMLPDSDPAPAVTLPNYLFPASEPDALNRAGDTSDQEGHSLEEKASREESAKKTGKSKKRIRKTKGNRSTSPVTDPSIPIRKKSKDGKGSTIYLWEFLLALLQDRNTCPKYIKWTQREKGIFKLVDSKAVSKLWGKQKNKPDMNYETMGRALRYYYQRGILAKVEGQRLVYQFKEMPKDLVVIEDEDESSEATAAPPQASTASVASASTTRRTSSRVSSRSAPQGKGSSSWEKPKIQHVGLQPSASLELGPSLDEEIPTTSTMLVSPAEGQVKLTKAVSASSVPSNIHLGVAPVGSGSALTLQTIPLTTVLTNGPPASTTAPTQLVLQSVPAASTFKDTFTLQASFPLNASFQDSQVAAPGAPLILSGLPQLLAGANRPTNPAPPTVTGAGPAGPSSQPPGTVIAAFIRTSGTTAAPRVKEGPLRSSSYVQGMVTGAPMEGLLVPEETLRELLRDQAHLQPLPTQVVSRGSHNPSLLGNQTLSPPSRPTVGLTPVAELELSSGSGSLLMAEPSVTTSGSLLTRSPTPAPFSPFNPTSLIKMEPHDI
Method in brief: as §1

ELK4 = target: T9, ELK4 (Homo sapiens, UniProt P28324-2 1-405); details: protein: recombinant; tags: N-terminal GST; dsDNA, one strand shown
T9 sequence: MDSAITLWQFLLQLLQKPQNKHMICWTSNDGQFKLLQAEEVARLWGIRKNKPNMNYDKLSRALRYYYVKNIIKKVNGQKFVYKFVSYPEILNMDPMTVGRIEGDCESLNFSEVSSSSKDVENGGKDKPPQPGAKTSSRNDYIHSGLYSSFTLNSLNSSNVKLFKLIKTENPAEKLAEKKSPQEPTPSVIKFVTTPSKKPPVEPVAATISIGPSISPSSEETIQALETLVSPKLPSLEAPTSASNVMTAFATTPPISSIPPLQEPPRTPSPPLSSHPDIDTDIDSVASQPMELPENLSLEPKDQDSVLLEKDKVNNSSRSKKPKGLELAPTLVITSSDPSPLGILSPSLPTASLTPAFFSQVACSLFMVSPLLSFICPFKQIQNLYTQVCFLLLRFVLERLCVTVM
Method in brief: as §1

ETV2 = target: T10, ETV2 (Homo sapiens, UniProt O00321 1-342); details: protein: recombinant; tags: N-terminal GST; dsDNA, one strand shown
T10 sequence: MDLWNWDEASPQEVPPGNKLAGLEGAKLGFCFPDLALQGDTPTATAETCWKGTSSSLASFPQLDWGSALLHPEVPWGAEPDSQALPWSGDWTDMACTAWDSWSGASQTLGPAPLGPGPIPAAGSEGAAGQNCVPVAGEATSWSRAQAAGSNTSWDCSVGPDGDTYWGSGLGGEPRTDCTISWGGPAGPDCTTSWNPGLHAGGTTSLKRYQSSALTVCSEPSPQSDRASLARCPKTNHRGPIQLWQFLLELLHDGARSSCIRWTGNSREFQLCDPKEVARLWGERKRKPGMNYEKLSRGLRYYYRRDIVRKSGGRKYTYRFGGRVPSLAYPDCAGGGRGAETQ
Method in brief: as §1

ELF3 = target: T11, ELF3 (Homo sapiens, UniProt P78545 1-371); details: protein: recombinant; tags: N-terminal GST; dsDNA, one strand shown
T11 sequence: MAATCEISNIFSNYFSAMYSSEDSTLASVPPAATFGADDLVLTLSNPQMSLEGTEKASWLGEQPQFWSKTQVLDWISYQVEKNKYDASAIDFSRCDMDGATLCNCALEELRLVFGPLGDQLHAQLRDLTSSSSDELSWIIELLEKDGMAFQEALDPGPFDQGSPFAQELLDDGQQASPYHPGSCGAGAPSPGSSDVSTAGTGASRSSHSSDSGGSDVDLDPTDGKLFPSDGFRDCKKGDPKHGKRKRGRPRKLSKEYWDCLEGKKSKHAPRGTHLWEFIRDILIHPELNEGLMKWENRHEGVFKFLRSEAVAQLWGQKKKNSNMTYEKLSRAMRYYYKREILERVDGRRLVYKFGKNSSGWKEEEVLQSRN
Method in brief: as §1

CRX = CRX (Homo sapiens, UniProt O43186 1-299); details: protein: recombinant; tags: N-terminal GST; dsDNA, one strand shown
CRX, sequence (O43186 whole entry): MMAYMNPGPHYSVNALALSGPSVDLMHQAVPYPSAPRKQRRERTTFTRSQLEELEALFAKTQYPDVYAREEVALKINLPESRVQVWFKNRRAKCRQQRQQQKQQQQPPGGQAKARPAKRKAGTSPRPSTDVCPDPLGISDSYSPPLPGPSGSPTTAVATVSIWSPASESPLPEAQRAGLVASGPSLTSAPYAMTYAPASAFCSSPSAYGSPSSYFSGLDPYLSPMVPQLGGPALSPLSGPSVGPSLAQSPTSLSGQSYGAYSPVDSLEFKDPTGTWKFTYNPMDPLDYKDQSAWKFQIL
Method in brief: as §1

ETV1 = ETV1 (Homo sapiens, UniProt P50549 1-477); details: protein: recombinant; tags: N-terminal GST; dsDNA, one strand shown
ETV1, sequence (P50549 whole entry): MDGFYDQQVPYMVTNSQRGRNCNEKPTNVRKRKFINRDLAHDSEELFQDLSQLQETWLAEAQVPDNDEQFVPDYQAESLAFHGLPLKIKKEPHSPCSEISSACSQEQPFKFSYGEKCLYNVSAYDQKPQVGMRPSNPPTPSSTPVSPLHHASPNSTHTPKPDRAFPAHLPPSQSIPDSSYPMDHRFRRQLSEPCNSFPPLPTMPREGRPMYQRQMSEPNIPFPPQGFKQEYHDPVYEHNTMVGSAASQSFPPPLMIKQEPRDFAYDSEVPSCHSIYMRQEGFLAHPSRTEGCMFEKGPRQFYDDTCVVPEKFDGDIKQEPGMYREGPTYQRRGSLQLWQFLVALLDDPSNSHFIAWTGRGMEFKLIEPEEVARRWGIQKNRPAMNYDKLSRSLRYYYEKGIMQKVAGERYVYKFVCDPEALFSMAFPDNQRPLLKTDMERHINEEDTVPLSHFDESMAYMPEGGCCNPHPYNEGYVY
Method in brief: as §1

In the case of TAACGC, the binding signal (FLI1) is reported as 1.12 fold enrichment (6-mer frequency, TF over GST control), the binding signal (ELK1) is reported as 1.2 fold enrichment (6-mer frequency, TF over GST control) and the binding signal (GABPA) is reported as 1.21 fold enrichment (6-mer frequency, TF over GST control). For the same sequence, the binding signal (ERG) was 1.17 fold enrichment (6-mer frequency, TF over GST control), the binding signal (ELF1) was 1.27 fold enrichment (6-mer frequency, TF over GST control) and the binding signal (EHF) was 1.16 fold enrichment (6-mer frequency, TF over GST control). The binding signal (SPI1) was 1.17 fold enrichment (6-mer frequency, TF over GST control), the binding signal (SPIB) was 1.13 fold enrichment (6-mer frequency, TF over GST control) and the binding signal (ELK3) was 1.23 fold enrichment (6-mer frequency, TF over GST control). For the same sequence, the binding signal (FEV) was 1.19 fold enrichment (6-mer frequency, TF over GST control), the binding signal (ETV5) was 1.22 fold enrichment (6-mer frequency, TF over GST control) and the binding signal (HSF1) was 1.28 fold enrichment (6-mer frequency, TF over GST control). For the same sequence, the binding signal (SPIC) was 1.05 fold enrichment (6-mer frequency, TF over GST control), the binding signal (ELF4) was 1.15 fold enrichment (6-mer frequency, TF over GST control) and the binding signal (ELK4) was 1.17 fold enrichment (6-mer frequency, TF over GST control). The binding signal (ETV2) was 1.13 fold enrichment (6-mer frequency, TF over GST control), the binding signal (ELF3) was 1.17 fold enrichment (6-mer frequency, TF over GST control) and the binding signal (CRX) was 1.63 fold enrichment (6-mer frequency, TF over GST control). The binding signal (ETV1) was 1.12 fold enrichment (6-mer frequency, TF over GST control).
